Experimental data reported in the supplement of paper PMC10849652.
The full data set covers some 8,800 targets. This sample favours those with a hit. About 0.5% of all pairs of compound and target were hits.

Key:
Assay in all cases: log2 fold change, soluble protein after heating vs DMSO (PISA); higher = thermal stabilisation; K562 lysate, 10 uM; active = over 0.2 and 3.5 SD of the protein, either way, in both replicates (recomputed)
[1] = compound: CS(=O)(=O)CCNCc1ccc(-c2ccc3ncnc(Nc4ccc(OCc5cccc(F)c5)c(Cl)c4)c3c2)o1 [lapatinib]
Method in brief: (§1)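 Log-two fold change in thermal stability relative to solvent controls is reported from duplicates. For each sample, crude K562 extract from dounce-homogenised pellets in PBS pH 7.4 with 1 mM MgCl2, at 1 mg/mL protein, was treated with 10 μM compound for 30 min. Aliquots heated for 3 min across 48°C-58°C were pooled, brought to 0.5% NP-40 at 4°C and cleared at 21,000xg for 90 min. The supernatant was quantified by TMTpro 16plex LC-MS/MS with channel sums equalised.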

[2] = compound: CS(=O)(=O)N1CCN(Cc2cc3nc(-c4cccc5[nH]ncc45)nc(N4CCOCC4)c3s2)CC1 [pictilisib]
Method in brief: as §1

[3] = compound: C[C@@H](Oc1cc(-c2cnn(C3CCNCC3)c2)cnc1N)c1c(Cl)ccc(F)c1Cl [crizotinib]
Method in brief: as §1

[4] = compound: C[C@H](C1=CC=C(C=C1)C(=O)NC2=C3C=CNC3=NC=C2)N
Method in brief: as §1

[5] = compound: C[C@H](Nc1ncnc2nc[nH]c12)c1cc2cccc(Cl)c2c(=O)n1-c1ccccc1 [duvelisib]
Method in brief: as §1

[6] = compound: Cc1cc(Nc2cc(CN3CCOCC3)c3nc(C)c(Cc4ccc(Cl)cc4F)n3n2)n[nH]1 [gandotinib]
Method in brief: as §1

[7] = compound: Cc1cc(Nc2cc(N3CCN(C)CC3)nc(Sc3ccc(NC(=O)C4CC4)cc3)n2)n[nH]1 [tozasertib]
Method in brief: as §1

[8] = compound: Cc1ccc(-n2nc(C(C)(C)C)cc2NC(=O)Nc2ccc(OCCN3CCOCC3)c3ccccc23)cc1 [doramapimod]
Method in brief: as §1

[9] = compound: Cc1ccc(NC(=O)c2ccc(CN3CC[C@H](N(C)C)C3)c(C(F)(F)F)c2)cc1Nc1nccc(-c2cncnc2)n1 [bafetinib]
Method in brief: as §1

[10] = compound: Cc1cccc(CC(=O)N2CCc3c2ccc(-c2cn(C)c4ncnc(N)c24)c3F)n1
Method in brief: as §1

[11] = compound: Cc1cn(-c2cc(NC(=O)c3ccc(C)c(Nc4nccc(-c5cccnc5)n4)c3)cc(C(F)(F)F)c2)cn1 [nilotinib]
Method in brief: as §1

[12] = compound: Cc1nc(Nc2n[nH]c3c2CN(C(=O)N[C@H](CN(C)C)c2ccccc2)C3(C)C)c2sccc2n1
Method in brief: as §1

[13] = compound: Cc1nc(Nc2ncc(C(=O)Nc3c(C)cccc3Cl)s2)cc(N2CCN(CCO)CC2)n1 [dasatinib]
Method in brief: as §1

[14] = compound: Cc1ncc(-c2ccnc(Nc3ccc(S(C)(=O)=O)cc3)n2)n1C(C)C
Method in brief: as §1

[15] = compound: Cn1cc(-c2ccc3c(c2)CCN3C(=O)Cc2cccc(C(F)(F)F)c2)c2c(N)ncnc21
Method in brief: as §1

[16] = compound: Cn1cc(CNCC2CCN(c3ncc(C(=O)NO)cn3)CC2)c2ccccc21 [quisinostat]
Method in brief: as §1

[17] = compound: Cn1cncc1[C@@](N)(c1ccc(Cl)cc1)c1ccc2c(c1)c(-c1cccc(Cl)c1)cc(=O)n2C [tipifarnib]
Method in brief: as §1

[18] = compound: NC(=O)Nc1cc(-c2cccc(F)c2)sc1C(=O)N[C@H]1CCCNC1
Method in brief: as §1

[19] = compound: NC(=O)c1cnc(N[C@@H]2CCCC[C@@H]2N)nc1Nc1cccc(-n2nccn2)c1
Method in brief: as §1

[20] = compound: NC1(c2ccc(-c3nc4ccn5c(=O)[nH]nc5c4cc3-c3ccccc3)cc2)CCC1
Method in brief: as §1

Measured: log2 fold change

DIAPH3 (UniProt Q9NSV4)
Sequence of UniProt Q9NSV4 (Q9NSV4 whole entry, looked up): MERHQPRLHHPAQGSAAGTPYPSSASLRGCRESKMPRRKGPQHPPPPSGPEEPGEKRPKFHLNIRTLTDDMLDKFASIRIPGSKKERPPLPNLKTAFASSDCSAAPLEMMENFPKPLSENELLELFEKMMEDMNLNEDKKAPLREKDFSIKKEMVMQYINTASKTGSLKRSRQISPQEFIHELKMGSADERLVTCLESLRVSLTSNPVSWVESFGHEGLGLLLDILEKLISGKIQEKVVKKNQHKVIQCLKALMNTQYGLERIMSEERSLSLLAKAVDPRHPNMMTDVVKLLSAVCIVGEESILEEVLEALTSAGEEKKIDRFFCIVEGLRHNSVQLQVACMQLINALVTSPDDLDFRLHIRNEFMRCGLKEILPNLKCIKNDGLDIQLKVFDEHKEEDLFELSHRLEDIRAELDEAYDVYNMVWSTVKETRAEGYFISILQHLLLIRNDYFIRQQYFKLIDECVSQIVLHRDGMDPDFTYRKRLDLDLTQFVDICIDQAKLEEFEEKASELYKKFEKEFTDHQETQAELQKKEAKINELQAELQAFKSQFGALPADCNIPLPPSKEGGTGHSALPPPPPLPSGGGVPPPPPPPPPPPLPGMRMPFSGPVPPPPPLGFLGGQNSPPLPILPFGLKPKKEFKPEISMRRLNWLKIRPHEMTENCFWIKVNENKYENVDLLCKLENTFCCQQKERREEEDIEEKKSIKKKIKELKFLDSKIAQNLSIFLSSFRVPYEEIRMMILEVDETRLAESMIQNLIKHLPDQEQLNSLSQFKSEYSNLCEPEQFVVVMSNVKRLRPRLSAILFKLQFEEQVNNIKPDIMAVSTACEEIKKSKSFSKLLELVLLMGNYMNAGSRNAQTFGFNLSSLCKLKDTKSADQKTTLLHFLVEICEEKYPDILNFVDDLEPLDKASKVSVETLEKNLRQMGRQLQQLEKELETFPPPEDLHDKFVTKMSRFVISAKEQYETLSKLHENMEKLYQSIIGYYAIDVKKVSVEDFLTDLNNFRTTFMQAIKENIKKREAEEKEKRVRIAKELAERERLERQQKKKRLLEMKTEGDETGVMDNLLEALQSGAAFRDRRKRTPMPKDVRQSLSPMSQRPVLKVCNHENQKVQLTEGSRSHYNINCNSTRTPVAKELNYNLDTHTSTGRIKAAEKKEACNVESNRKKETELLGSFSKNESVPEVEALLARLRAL
inactive: [1] 0.068 | [2] 0.005 | [3] 0.003 | [4] 0.039 | [5] -0.043 | [6] -0.102 | [7] -0.017 | [8] 0.036 | [9] -0.075 | [10] 0.135 | [11] -0.019 | [12] 0.019 | [13] -0.167 | [14] -0.021 | [15] 0.029 | [16] -0.093 | [17] -0.041 | [18] 0.057 | [19] 0.077 | [20] 0.019

COG3 (UniProt Q96JB2)
inactive: [1] -0.036 | [2] -0.054 | [3] -0.062 | [4] -0.036 | [5] 0.006 | [6] -0.064 | [7] 0.015 | [8] 0.03 | [9] 0.003 | [10] 0.093 | [11] -0.02 | [12] -0.023 | [13] -0.13 | [14] -0.002 | [15] 0.023 | [16] -0.097 | [17] 0.022 | [18] 0.044 | [19] 0.024 | [20] -0.083

COQ8A (UniProt Q8NI60)
Sequence of UniProt Q8NI60 (Q8NI60 whole entry, looked up): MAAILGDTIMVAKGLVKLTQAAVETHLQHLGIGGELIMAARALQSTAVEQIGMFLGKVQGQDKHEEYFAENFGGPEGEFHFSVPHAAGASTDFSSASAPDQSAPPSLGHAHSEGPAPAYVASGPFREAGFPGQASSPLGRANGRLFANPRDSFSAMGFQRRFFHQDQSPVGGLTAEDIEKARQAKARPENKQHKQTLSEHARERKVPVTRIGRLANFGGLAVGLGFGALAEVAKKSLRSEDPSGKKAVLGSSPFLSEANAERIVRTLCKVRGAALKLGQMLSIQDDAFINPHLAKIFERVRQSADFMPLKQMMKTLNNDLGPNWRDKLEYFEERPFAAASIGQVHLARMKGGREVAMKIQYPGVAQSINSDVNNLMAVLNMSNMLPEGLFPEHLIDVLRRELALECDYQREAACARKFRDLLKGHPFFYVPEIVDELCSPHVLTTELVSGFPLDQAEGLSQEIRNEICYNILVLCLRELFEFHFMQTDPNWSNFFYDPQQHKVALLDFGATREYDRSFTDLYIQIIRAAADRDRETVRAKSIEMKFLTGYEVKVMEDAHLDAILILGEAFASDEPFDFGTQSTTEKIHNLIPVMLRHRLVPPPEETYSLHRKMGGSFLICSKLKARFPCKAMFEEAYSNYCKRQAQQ
inactive: [1] 0.004 | [2] 0.025 | [3] 0.106 | [4] -0.078 | [5] -0.095 | [6] 0.126 | [7] 0.023 | [8] -0.059 | [9] 0.041 | [10] -0.042 | [11] 0.091 | [12] -0.013 | [13] 0.394 | [14] -0.211 | [15] -0.05 | [16] 0.082 | [17] 0.032 | [18] 0.051 | [19] 0.348 | [20] 0.004

DIAPH1 (UniProt O60610)
Sequence of UniProt O60610 (O60610 whole entry, looked up): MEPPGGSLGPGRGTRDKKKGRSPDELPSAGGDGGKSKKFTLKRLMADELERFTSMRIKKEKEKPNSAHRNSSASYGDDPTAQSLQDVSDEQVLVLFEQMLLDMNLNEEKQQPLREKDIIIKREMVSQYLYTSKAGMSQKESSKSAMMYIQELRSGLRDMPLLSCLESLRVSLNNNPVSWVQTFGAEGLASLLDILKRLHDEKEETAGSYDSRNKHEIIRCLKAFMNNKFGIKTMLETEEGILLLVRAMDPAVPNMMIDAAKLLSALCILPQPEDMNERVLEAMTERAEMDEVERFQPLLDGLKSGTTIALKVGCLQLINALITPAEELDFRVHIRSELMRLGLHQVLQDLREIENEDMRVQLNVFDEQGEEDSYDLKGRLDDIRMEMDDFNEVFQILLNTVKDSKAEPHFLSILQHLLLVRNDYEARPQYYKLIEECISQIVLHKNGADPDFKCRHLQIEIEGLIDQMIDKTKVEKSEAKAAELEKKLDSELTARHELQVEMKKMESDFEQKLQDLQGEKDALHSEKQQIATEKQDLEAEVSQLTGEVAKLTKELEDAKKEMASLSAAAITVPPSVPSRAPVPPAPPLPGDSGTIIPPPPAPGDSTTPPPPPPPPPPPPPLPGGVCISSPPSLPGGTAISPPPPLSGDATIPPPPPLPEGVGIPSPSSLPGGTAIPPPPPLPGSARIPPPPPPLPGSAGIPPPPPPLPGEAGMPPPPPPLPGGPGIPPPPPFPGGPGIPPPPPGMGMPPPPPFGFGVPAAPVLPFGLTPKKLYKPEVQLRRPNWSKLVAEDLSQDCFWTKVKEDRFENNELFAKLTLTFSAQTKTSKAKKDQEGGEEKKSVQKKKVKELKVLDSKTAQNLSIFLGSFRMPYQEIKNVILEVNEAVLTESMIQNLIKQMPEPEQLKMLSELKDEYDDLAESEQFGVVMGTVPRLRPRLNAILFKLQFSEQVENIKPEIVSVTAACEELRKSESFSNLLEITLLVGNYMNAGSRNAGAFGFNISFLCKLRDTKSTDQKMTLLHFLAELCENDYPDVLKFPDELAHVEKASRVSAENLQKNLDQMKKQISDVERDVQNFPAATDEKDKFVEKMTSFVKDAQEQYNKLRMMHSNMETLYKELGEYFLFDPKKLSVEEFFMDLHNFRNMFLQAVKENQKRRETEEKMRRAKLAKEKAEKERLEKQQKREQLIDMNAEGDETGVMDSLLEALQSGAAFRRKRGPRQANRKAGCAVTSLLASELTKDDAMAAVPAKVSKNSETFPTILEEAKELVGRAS
inactive: [1] -0.007 | [2] 0.014 | [3] 0.004 | [4] 0.06 | [5] -0.006 | [6] -0.063 | [7] 0.004 | [8] -0.003 | [9] -0.001 | [10] -0.021 | [11] -0.003 | [12] -0.009 | [13] -0.019 | [14] -0.009 | [15] 0.006 | [16] -0.006 | [17] -0.006 | [18] -0.006 | [19] 0.002 | [20] 0.008

DOCK7 (UniProt Q96N67)
inactive: [1] -0.003 | [2] -0.016 | [3] -0.022 | [4] -0.107 | [5] -0.004 | [6] -0.103 | [7] 0.047 | [8] 0.012 | [9] -0.032 | [10] 0.102 | [11] 0.005 | [12] -0.002 | [13] 0.01 | [14] -0.03 | [15] 0.029 | [16] -0.039 | [17] -0.01 | [18] 0.048 | [19] 0.036 | [20] -0.062

DHRS1 (UniProt Q96LJ7)
active: [5] 0.406
inactive: [1] -0.138 | [2] -0.089 | [3] -0.014 | [4] -0.037 | [6] 0.099 | [7] -0.281 | [8] -0.015 | [9] 0.056 | [10] 0.092 | [11] -0.009 | [12] -0.043 | [13] 0.063 | [14] -0.064 | [15] -0.042 | [16] 0.012 | [17] 0.055 | [18] -0.001 | [19] 0.033 | [20] -0.026

CORO7 isoform 3 (UniProt P57737)
Sequence of UniProt P57737 (P57737 whole entry, looked up): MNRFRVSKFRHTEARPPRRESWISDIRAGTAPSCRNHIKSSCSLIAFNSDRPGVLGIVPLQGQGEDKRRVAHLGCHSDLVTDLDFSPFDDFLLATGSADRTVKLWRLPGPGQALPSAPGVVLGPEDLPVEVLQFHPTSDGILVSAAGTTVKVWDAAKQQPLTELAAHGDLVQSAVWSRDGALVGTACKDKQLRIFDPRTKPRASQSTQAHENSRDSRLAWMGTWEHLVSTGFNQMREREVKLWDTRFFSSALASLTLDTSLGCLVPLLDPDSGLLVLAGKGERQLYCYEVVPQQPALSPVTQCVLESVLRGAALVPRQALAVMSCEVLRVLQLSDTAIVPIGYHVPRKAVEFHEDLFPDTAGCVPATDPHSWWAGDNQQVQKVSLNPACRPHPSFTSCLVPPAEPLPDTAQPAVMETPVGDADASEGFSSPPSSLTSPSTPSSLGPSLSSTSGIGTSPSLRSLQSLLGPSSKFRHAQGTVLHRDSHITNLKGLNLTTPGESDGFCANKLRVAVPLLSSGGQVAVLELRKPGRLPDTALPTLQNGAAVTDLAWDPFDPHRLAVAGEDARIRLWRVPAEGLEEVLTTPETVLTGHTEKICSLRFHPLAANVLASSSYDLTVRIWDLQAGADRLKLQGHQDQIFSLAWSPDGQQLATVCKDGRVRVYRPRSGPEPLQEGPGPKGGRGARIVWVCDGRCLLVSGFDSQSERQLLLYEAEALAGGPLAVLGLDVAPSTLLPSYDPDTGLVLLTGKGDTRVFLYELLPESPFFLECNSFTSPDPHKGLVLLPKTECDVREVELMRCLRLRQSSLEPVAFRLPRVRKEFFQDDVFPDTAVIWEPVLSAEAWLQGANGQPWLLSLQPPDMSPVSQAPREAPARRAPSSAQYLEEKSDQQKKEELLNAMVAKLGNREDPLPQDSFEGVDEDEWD
inactive: [1] 0.009 | [2] -0.016 | [3] -0.063 | [4] 0.06 | [5] 0.004 | [6] -0.119 | [7] 0.005 | [8] 0.013 | [9] 0.001 | [10] -0.067 | [11] -0.006 | [12] 0.003 | [13] -0.032 | [14] 0.01 | [15] 0.019 | [16] -0.026 | [17] 0.005 | [18] 0.012 | [19] -0.016 | [20] -0.013

CMIP (UniProt Q8IY22)
inactive: [1] 0.002 | [2] -0.013 | [3] -0.001 | [4] 0.046 | [5] -0.035 | [6] -0.062 | [7] 0.017 | [8] -0.094 | [9] -0.064 | [10] 0.002 | [11] -0.034 | [12] 0.023 | [13] -0.063 | [14] 0.016 | [15] 0.008 | [16] -0.052 | [17] -0.045 | [18] 0.075 | [19] -0.008 | [20] -0.036

CNOT6L (UniProt Q96LI5)
inactive: [1] -0.03 | [2] -0.042 | [3] -0.076 | [4] -0.251 | [5] -0.001 | [6] 0.065 | [7] 0.064 | [8] 0.012 | [9] -0.1 | [10] 0.114 | [11] -0.026 | [12] 0.016 | [13] -0.053 | [14] 0.001 | [15] 0.01 | [16] -0.054 | [17] -0.047 | [18] 0.055 | [19] -0.024 | [20] 0.003

CSPP1 (UniProt Q1MSJ5)
inactive: [1] -0.103 | [2] -0.176 | [3] 0.013 | [4] 0.031 | [5] -0.089 | [6] 0.056 | [7] -0.04 | [8] 0.018 | [9] -0.013 | [10] -0.002 | [11] -0.105 | [12] -0.014 | [13] 0.046 | [14] 0.011 | [15] -0.062 | [16] 0.026 | [17] 0.078 | [18] 0.015 | [19] -0.227 | [20] 0.011

DMAC2L (UniProt Q99766)
Sequence of UniProt Q99766 (Q99766 whole entry, looked up): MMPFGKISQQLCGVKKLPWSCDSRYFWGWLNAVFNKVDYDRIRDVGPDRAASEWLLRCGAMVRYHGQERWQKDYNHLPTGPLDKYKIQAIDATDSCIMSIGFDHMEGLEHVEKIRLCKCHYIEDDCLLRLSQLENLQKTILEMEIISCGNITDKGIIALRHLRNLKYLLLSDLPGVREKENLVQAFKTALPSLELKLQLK
inactive: [1] -0.021 | [2] -0.036 | [3] 0.012 | [4] -0.048 | [5] -0.037 | [6] 0.047 | [7] 0.087 | [8] 0.002 | [9] 0.009 | [10] 0.1 | [11] -0.021 | [12] 0.001 | [13] 0.059 | [14] -0.04 | [15] -0.009 | [16] 0.012 | [17] -0.017 | [18] -0.032 | [19] -0.006 | [20] 0.111

CKM (UniProt P06732)
active: [4] -0.431
inactive: [1] -0.041 | [2] -0.035 | [3] -0.13 | [5] 0.087 | [6] 0.096 | [7] -0.078 | [8] -0.019 | [9] -0.023 | [10] 0.113 | [11] 0.033 | [12] 0 | [13] -0.056 | [14] 0.062 | [15] -0.093 | [16] -0.175 | [17] -0.072 | [18] 0.068 | [19] -0.025 | [20] 0.007

DAZAP1 (UniProt Q96EP5)
inactive: [1] 0.017 | [2] -0.043 | [3] 0.073 | [4] 0.035 | [5] 0.015 | [6] 0 | [7] 0.064 | [8] 0.003 | [9] 0.243 | [10] -0.04 | [11] -0.066 | [12] 0.04 | [13] 0.015 | [14] 0.044 | [15] -0.016 | [16] 0.118 | [17] -0.039 | [18] 0.005 | [19] 0.01 | [20] -0.008

DCTN1 (UniProt Q14203)
inactive: [1] -0.005 | [2] -0.021 | [3] -0.005 | [4] 0.027 | [5] 0.001 | [6] -0.029 | [7] -0.002 | [8] -0.013 | [9] -0.023 | [10] -0.005 | [11] 0.008 | [12] -0.005 | [13] -0.025 | [14] 0.012 | [15] 0.017 | [16] 0.001 | [17] -0.001 | [18] 0.011 | [19] 0.009 | [20] -0.007

DNAAF5 (UniProt Q86Y56)
inactive: [1] -0.03 | [2] -0.008 | [3] -0.104 | [4] 0.016 | [5] 0.021 | [6] -0.147 | [7] -0.055 | [8] 0.024 | [9] -0.066 | [10] 0.027 | [11] -0.015 | [12] 0.004 | [13] -0.118 | [14] -0.024 | [15] 0.007 | [16] -0.1 | [17] -0.002 | [18] 0.073 | [19] 0.006 | [20] 0.024

DLG3 isoform 2 (UniProt Q92796)
Sequence of UniProt Q92796 (Q92796 whole entry, looked up): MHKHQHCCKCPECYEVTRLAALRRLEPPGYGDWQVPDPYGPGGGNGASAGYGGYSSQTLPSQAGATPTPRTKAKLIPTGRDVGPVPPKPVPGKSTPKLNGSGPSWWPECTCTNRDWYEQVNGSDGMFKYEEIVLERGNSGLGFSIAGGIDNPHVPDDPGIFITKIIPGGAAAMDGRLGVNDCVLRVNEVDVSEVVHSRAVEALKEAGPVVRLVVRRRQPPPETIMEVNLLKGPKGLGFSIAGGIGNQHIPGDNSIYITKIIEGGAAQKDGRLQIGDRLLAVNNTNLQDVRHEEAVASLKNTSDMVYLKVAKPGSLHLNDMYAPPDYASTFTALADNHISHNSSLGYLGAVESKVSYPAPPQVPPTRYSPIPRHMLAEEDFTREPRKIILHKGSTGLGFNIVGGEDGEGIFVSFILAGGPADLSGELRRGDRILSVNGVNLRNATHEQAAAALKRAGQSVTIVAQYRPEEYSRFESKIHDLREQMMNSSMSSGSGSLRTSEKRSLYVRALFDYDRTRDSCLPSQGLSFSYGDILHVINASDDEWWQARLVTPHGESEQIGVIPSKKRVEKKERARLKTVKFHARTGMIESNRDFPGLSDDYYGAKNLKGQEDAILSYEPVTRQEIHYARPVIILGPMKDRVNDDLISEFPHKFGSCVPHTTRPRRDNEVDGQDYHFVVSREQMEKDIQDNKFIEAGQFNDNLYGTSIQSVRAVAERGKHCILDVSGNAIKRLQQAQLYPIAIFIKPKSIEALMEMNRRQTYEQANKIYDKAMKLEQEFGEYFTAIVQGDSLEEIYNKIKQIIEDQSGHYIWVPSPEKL
inactive: [1] 0.008 | [2] 0.073 | [3] -0.01 | [4] -0.047 | [5] 0.125 | [6] 0 | [7] 0.097 | [8] 0.043 | [9] 0.055 | [10] 0.065 | [11] -0.036 | [12] 0.027 | [13] -0.062 | [14] 0.146 | [15] -0.004 | [16] -0.007 | [17] 0.085 | [18] -0.03 | [19] -0.031 | [20] -0.049
